The whole screen tested about 37,000 compounds, of which about 100 (0.27%) were called active. The list comes from a sample in which actives are over-represented; it also holds similar structures and randomly drawn compounds. Values without a mark were called inactive. No stated cut-off is given here; in the data, active means inhibition above about 85%; inconclusive means no clear call, values can overlap the other calls; inactive means below about 68%.

The experiment can be described thus: inhibitors of MITF, primary screen, MITF inhibitor project, cell-based, luminescence (AID 2240).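 Further: human melanocyte line stably carrying TRPM1 promoter luciferase reporter.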 Conditions: TRPM1 promoter luciferase, 24 h, active compounds read high, concentration not given here.
On to `CNC[C@@H]1Oc2c(NC(=O)Nc3ccc(OC)cc3)cccc2C(=O)N([C@@H](C)CO)C[C@@H]1C`, for which the inhibition (usually the relative decrease from the control value, in per cent) was -2.63%.
Consider `COc1ccc(C)cc1S(=O)(=O)N(C)CC(=O)Nc1ccc(Br)cc1F`, for which the inhibition was 8.55%.
Regarding `O=C(c1ccc(NCc2cccnc2)c([N+](=O)[O-])c1)N1CCCCC1`, the inhibition is 6.72%.
Take `CC(C)NC(=O)Nc1ccc2c(c1)C(=O)N([C@@H](C)CO)C[C@H](C)[C@H](CN(C)S(=O)(=O)c1cccs1)O2`: the inhibition was -11.3%.
For `C[C@@H]1CN([C@H](C)CO)C(=O)Cc2cc(NC(=O)CCCN(C)C)ccc2O[C@H]1CN(C)S(=O)(=O)c1cccs1` the value was -32%; for `C[C@@H]1CN([C@@H](C)CO)C(=O)c2cc(NC(=O)Nc3ccccc3)ccc2O[C@H]1CN(C)C(=O)Nc1ccc(F)cc1`, 3.76%; for `Cc1cc(C)c2c(c1)CC(C)(C)c1[nH]c(-c3ccccc3)nc1-2`, 12.3%.
Turning to `Cc1ccc(S(=O)(=O)N(C)C[C@H]2Oc3c(NS(=O)(=O)c4cccs4)cccc3C(=O)N([C@@H](C)CO)C[C@@H]2C)cc1`, the inhibition was 0.709%.
For the compound `Cc1ccc(S(=O)(=O)N(C)C[C@H]2Oc3c(NS(=O)(=O)c4ccc(Cl)cc4)cccc3C(=O)N([C@H](C)CO)C[C@@H]2C)cc1`, the inhibition is 0.159%.
For `COc1ccc(CN(C)C[C@H]2Oc3ccc(NC(=O)CCN4CCOCC4)cc3C(=O)N([C@@H](C)CO)C[C@H]2C)cc1` the value was 9.34%; for `Oc1c(Cl)cc(Cl)c(Cl)c1Cc1c(O)c(Cl)cc(Cl)c1Cl`, 93.7% (active).
Regarding `O=[N+]([O-])c1ccccc1-c1ccc(CN2CCN3CCCC3C2C2CCCCC2)o1` (stereo not given), the inhibition was -7.52%.
Consider `CCN(c1ccccc1)S(=O)(=O)c1ccc(C)cc1`, for which the inhibition is 12.9%.
With `Cc1cc2oc(C(=O)Nc3sc4c(c3C(=O)NCc3ccco3)CCC4)c(C)c2cc1C`, the inhibition was 0.363%.
In the case of `COc1cc([N+](=O)[O-])ccc1NC(=S)NCc1cc(C)n(C)n1`, the inhibition was -13.2%.
Regarding `CC(=O)Nc1ccc(NC(=O)CN(c2ccc(I)cc2)S(C)(=O)=O)cc1`, the inhibition is -73.1%.
Regarding `C[C@H]1CN([C@@H](C)CO)C(=O)Cc2cc(NC(=O)Nc3ccc(F)cc3)ccc2O[C@H]1CN(C)C(=O)Nc1ccc(C(F)(F)F)cc1`, the inhibition was -15.8%.
The same measure for `C[C@@H]1CCCCO[C@@H](CN(C)Cc2ccncc2)[C@@H](C)CN([C@H](C)CO)C(=O)c2cc(NS(=O)(=O)c3cccs3)ccc2O1`: -6.77%.

The values above are taken from PubChem BioAssay AID2240 (Broad Institute, 2010).
